PubChem BioAssay (NCI)
Compounds without any hit were thinned out: in the full panel of roughly 79,000, 15% have a hit. The source made the active and inactive calls. Cut-off read from the data, not from the text of the source: active = growth inhibition above about 70%; inactive = the rest.

How the values were obtained:
[1] = NCI Yeast Anticancer Drug Screen. Data for the rad52 strain (AID 147);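 note: 0% = growth of vehicle-treated control cultures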; details: S. cerevisiae rad52 mutant growth inhibition, active compounds read high
How it was run: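 Measured: yeast growth inhibition. System: strain with a defined DNA damage repair alteration. Reference: vehicle-treated control cultures.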

[2] = NCI Yeast Anticancer Drug Screen. Data for the rad50EPP+ strain (AID 151);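 note: 0% = growth of vehicle-treated control cultures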; details: S. cerevisiae rad50 mutant strain, active compounds read high
How it was run: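 One strain with a rad50 alteration (rad50EPP+) was compound-treated, its growth then compared to that of vehicle controls.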

[3] = NCI Yeast Anticancer Drug Screen. Data for the mgt1 strain (AID 153); details: S. cerevisiae mgt1 mutant growth inhibition, active compounds read high
How it was run: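 After exposure of the mgt1 yeast mutant to compound, growth was measured and reported as inhibition compared with vehicle controls.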

[4] = NCI Yeast Anticancer Drug Screen. Data for the rad50 strain (AID 155);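 note: 0% = growth of vehicle-only cultures of the same strain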; details: S. cerevisiae rad50 strain growth inhibition, active compounds read high
How it was run: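 Vehicle-treated cultures provide the reference for the growth inhibition reported for compound-exposed, repair-deficient yeast.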

[5] = NCI Yeast Anticancer Drug Screen. Data for the mec2-1 strain (AID 157); details: S. cerevisiae mec2-1 strain, active compounds read high
How it was run: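 Test agents were screened against the mec2-1 yeast strain, with defined DNA repair or cell cycle alteration. Growth was scored as inhibition against vehicle-only controls.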

[6] = NCI Yeast Anticancer Drug Screen. Data for the rad14 strain (AID 159);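 note: 0% = growth of vehicle-treated control cultures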; details: S. cerevisiae rad14 strain growth inhibition, active compounds read high
How it was run: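 Inhibition of growth is reported for a repair-deficient yeast mutant following compound treatment, calculated relative to cultures that received vehicle.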

[7] = NCI Yeast Anticancer Drug Screen. Data for the sgs1 mgt1 strain (AID 161);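 note: 0% = growth of cultures given vehicle only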; details: S. cerevisiae sgs1 mgt1 strain, active compounds read high
How it was run: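 Test agents were incubated with a DNA-repair-mutant yeast strain. Growth was then read and compared against vehicle-treated controls.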

[8] = NCI Yeast Anticancer Drug Screen. Data for the CLN2oe strain (AID 163);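 note: 0% = growth of vehicle-only control cultures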; details: S. cerevisiae CLN2oe strain, active compounds read high
How it was run: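 Here, growth inhibition in a cell-cycle-altered yeast strain after compound exposure was quantified against vehicle control growth.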

[9] = NCI Yeast Anticancer Drug Screen. Data for the cln2 rad14 strain (AID 165);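 note: 0% = growth equal to vehicle treated cultures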; details: S. cerevisiae cln2 rad14 strain, active compounds read high
How it was run: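 Growth of compound-exposed yeast (cln2 rad14 genotype) measured and expressed as inhibition relative to vehicle.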

[10] = NCI Yeast Anticancer Drug Screen. Data for the bub3 strain (AID 167); details: S. cerevisiae bub3 mutant strain, active compounds read high
How it was run: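 Mutant yeast screening strain plus compound; vehicle-treated cultures serve as the 0% inhibition reference.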

[11] = NCI Yeast Anticancer Drug Screen. Data for the wt2 strain (AID 169); details: S. cerevisiae wt2 strain growth inhibition, active compounds read high
How it was run: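 Genetically defined yeast strains from a DNA-repair/cell-cycle panel were used. Compound-exposed yeast growth was measured, and the inhibition was calculated relative to vehicle treatment.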

[12] = NCI Yeast Anticancer Drug Screen. Data for the mlh1 strain (AID 171);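 note: 0% = growth of vehicle-treated control cultures of the same strain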; details: S. cerevisiae mlh1 strain growth inhibition, active compounds read high
How it was run: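 Here the genetically defined yeast mutant is grown with each compound, and the extent to which its growth falls below that of vehicle-exposed cells is reported.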

[13] = NCI Yeast Anticancer Drug Screen. Data for the sgs1 strain (AID 173);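 note: 0% = growth of vehicle-only control cultures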; details: S. cerevisiae sgs1 mutant, active compounds read high
How it was run: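 Relative growth inhibition, referenced to vehicle, was determined in a yeast strain with a defined alteration affecting DNA damage repair or cell cycle control after compound exposure.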

[14] = NCI Yeast Anticancer Drug Screen. Data for the mlh1 rad18 strain (AID 175); details: S. cerevisiae mlh1 rad18 strain growth inhibition, active compounds read high
How it was run: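 In this whole-cell yeast screen, a strain with altered DNA damage repair is challenged with compound, and its growth is measured against matched vehicle-treated controls.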

[15] = NCI Yeast Anticancer Drug Screen. Data for the rad18 strain (AID 177); details: S. cerevisiae rad18 mutant growth inhibition, active compounds read high
How it was run: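 Screen uses a yeast strain with a defined lesion in DNA damage repair; compound effect is read as loss of growth compared to untreated vehicle cultures.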

[16] = at 5.0 µM (retest, dose inferred, filed as 0.5)
[17] = at 50.0 µM (retest, dose inferred, filed as 5.0)

Measured: growth inhibition

O=C1C2C=CC1C1C(=O)OC(=O)C21 (stereo not drawn)
active: [4]; [17] 77% | [4]; at 50.0 µM 83.2% | [5]; at 50.0 µM 90.8% | [7]; at 50.0 µM 89.2% | [9]; at 50.0 µM 91.8% | [10]; at 50.0 µM 89.8% | [14]; at 50.0 µM 82.9%
inactive: [1]; at 1.2 µM -18% | [1]; at 3.7 µM -15% | [1]; at 11.0 µM -8% | [1]; at 33.0 µM -14% | [1]; at 100.0 µM -24% | [2]; at 1.2 µM -17% | [2]; at 3.7 µM -21% | [2]; at 11.0 µM -20% | [2]; at 33.0 µM -11% | [2]; at 100.0 µM -45% | [3]; at 1.2 µM -29% | [3]; at 3.7 µM -13% | [3]; at 11.0 µM -6% | [3]; at 33.0 µM -17% | [3]; at 100.0 µM -28% | [4]; at 1.2 µM -3% | [4]; at 3.7 µM -2% | [4]; [16] 49% | [4]; at 11.0 µM 16% | [4]; at 33.0 µM 13% | [4]; at 100.0 µM -2% | [5]; at 1.2 µM -54% | [5]; at 3.7 µM -52% | [5]; [16] 48% | [5]; at 11.0 µM -44% | [5]; at 33.0 µM -51% | [5]; [17] 58% | [5]; at 100.0 µM -45% | [6]; at 1.2 µM -57% | [6]; at 3.7 µM -44% | [6]; at 11.0 µM -48% | [6]; at 33.0 µM -48% | [6]; at 100.0 µM -43% | [7]; [16] 1% | [7]; [17] -6% | [8]; at 1.2 µM -8% | [8]; at 3.7 µM -6% | [8]; at 11.0 µM -24% | [8]; at 33.0 µM -27% | [8]; at 100.0 µM -25% | [9]; [16] 61% | [9]; [17] 25% | [10]; at 1.2 µM -19% | [10]; at 3.7 µM -10% | [10]; [16] 33% | [10]; at 11.0 µM -22% | [10]; at 33.0 µM -7% | [10]; [17] 14% | [10]; at 100.0 µM -23% | [11]; at 1.2 µM -25% | [11]; at 3.7 µM -9% | [11]; at 11.0 µM -35% | [11]; at 33.0 µM -32% | [11]; at 100.0 µM -34% | [12]; at 1.2 µM -45% | [12]; at 3.7 µM -53% | [12]; at 11.0 µM -39% | [12]; at 33.0 µM -64% | [12]; at 100.0 µM -55% | [13]; at 1.2 µM -28% | [13]; at 3.7 µM -31% | [13]; at 11.0 µM -34% | [13]; at 33.0 µM -20% | [13]; at 100.0 µM -39% | [14]; [16] 53% | [14]; [17] 41% | [15]; at 1.2 µM -23% | [15]; at 3.7 µM -2% | [15]; at 11.0 µM 3% | [15]; at 33.0 µM -28% | [15]; at 100.0 µM -10%
